Source: PubChem BioAssay (NCATS)
Records with an inconclusive call do not appear. Active and inactive are the calls of the source. Unless noted, calls follow the shape of the dose curve; as a rule, active = well fitted curve in either direction with a large enough effect (not every such curve was filed as active); inconclusive = small, poorly fitted or top-dose-only effect, or another doubt; inactive = flat fitted curve, though single readings scatter.

Legend:
[1] = AP1 Signaling Pathway (AID 357); settings: ME-180 AP-1-bla reporter, EGF-induced, beta-lactamase ratio, 5 h; at 17.2 µM (top of the series) unless noted; also: % is scaled to controls: 0 for no effect and ±100 for the full control effect
In short: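 ME-180 cells with beta-lactamase reporter under AP-1 response element, stimulated with EC50 EGF; compounds tested in titration series, 5 h at 37 °C. CCF4 substrate added 2.5 h at room temperature; 460/530 nm emission ratio gave %activity and AC50.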

[2] = Stat Signaling Pathway (AID 446); settings: ME-180 SIE beta-lactamase reporter, IL-6 stimulated, 5 h; at 17.2 µM (top of the series) unless noted;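 also: ME-180 cervical cancer cells given 40 pM IL-6 alongside compound; SIE-controlled beta-lactamase reporter measured as 460/530 nm FRET emission ratio; % is scaled to controls: 0 for no effect and ±100 for the full control effect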
In short: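 Screening format detects activators and inhibitors alike: ME-180 SIE-bla cells stimulated at 40 pM IL-6 for 5 hrs with compound, then dual-emission beta-lactamase read at 405 nm excitation.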

[3] = target: Glucocorticoid receptor (Homo sapiens) (UniProt P04150); assay: GR-GFP Redistribution (AID 450;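 active = compounds whose dose series gives a full or clear partial fitted curve of increased nuclear translocation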; also: potency is read from the fitted curve at half-maximal effect)
Sequence of Glucocorticoid receptor (Homo sapiens) (P04150 whole entry, looked up): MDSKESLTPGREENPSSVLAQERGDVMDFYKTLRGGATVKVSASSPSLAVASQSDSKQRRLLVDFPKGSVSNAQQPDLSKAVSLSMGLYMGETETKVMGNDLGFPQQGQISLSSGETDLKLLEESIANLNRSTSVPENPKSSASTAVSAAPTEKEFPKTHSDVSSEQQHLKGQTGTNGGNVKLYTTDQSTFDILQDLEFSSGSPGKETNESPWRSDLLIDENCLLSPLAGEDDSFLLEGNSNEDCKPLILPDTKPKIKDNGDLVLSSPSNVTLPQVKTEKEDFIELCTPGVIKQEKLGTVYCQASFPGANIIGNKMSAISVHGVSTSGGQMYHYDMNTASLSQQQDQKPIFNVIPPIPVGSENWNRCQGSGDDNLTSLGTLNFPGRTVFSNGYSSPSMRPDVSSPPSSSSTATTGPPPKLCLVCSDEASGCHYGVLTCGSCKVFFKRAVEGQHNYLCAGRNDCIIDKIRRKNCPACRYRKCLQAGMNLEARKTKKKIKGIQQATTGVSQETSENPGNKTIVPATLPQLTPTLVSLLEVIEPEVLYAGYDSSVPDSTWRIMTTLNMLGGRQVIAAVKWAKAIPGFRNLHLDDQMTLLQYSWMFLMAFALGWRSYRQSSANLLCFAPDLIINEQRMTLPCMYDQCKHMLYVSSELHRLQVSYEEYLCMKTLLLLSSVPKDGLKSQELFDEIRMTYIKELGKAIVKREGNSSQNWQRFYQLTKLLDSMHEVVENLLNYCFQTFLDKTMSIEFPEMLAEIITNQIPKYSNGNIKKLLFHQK

CC1(C)Cc2c(sc3c2C2=NCCN2C=N3)CO1
inactive: activity change, negative = inhibition [1] 12.7% | activity, negative = inhibition [2] 1.72% | Potency [3] > 20.6 µM

O=C1OC(Nc2ccc(Br)cc2F)c2ccccc21 (centres undefined)
inactive: activity change, negative = inhibition [1] 0.165% | activity, negative = inhibition [2] 2.24% | Potency [3] > 20.6 µM

Cc1cccc(OCCN2CSC(=S)N(C)C2)c1
inactive: activity change, negative = inhibition [1] -16.7% | activity, negative = inhibition [2] -7.42% | Potency [3] > 20.6 µM

CCCCC(=O)C1CCN(Cc2ccccc2)CC1
inactive: activity change, negative = inhibition [1] 4.33% | activity, negative = inhibition [2] 3.33% | Potency [3] > 20.6 µM

Clc1ccc(-n2ncc3c(NCc4cccs4)ncnc32)cc1
inactive: activity change, negative = inhibition [1] 13.8% | activity, negative = inhibition [2] -14.7% | Potency [3] > 20.6 µM

CC(=O)c1cc(CN2CCCCC2)cc(OC(C)C)c1
inactive: activity change, negative = inhibition [1] 15.3% | activity, negative = inhibition [2] 13.1% | Potency [3] > 20.6 µM

Cc1ccc(S(=O)(=O)N2CCC(N3CCCCCC3)CC2)cc1
inactive: activity change, negative = inhibition [1] 15.1% | activity, negative = inhibition [2] 10.2% | Potency [3] > 20.6 µM

Cn1c(OCc2ccco2)nc2c1c(=O)n(Cc1ccc(Cl)c(Cl)c1)c(=O)n2C
inactive: activity change, negative = inhibition [1] -3.54% | activity, negative = inhibition [2] 0.615% | Potency [3] > 20.6 µM

c1coc(-c2nnc3sc(Cc4cccs4)nn23)c1
inactive: activity change, negative = inhibition [1] -15.4% | activity, negative = inhibition [2] -17.3% | Potency [3] > 20.6 µM

CCOC(=O)C1=C(CSc2nc3c(cc2C#N)CCC3)OC(N)=C(C#N)C1c1ccccc1 (centres undefined)
inactive: activity change, negative = inhibition [1] 0.107% | activity, negative = inhibition [2] -16.4% | Potency [3] > 20.6 µM

Cc1c(CCC#N)c(N2CCN(C3CCCCC3)CC2)n2c(nc3ccccc32)c1C#N
inactive: activity change, negative = inhibition [1] -16.9% | activity, negative = inhibition [2] 9.87% | Potency [3] > 20.6 µM

COc1ccc(CCNc2oc(COc3ccccc3)nc2C#N)cc1
inactive: activity change, negative = inhibition [1] -23% | activity, negative = inhibition [2] -23.3% | Potency [3] > 20.6 µM

CCC1CCCCN1c1nc(-c2cccc(OC)c2O)nc2ccccc12 (centres undefined)
inactive: activity change, negative = inhibition [1] -8.8% | activity, negative = inhibition [2] -4.92% | Potency [3] > 20.6 µM

Cc1ccc(Cn2ncc3c(N4CCN(Cc5ccc(Cl)cc5)CC4)ncnc32)cc1
inactive: activity change, negative = inhibition [1] -8.19% | activity, negative = inhibition [2] -14.5% | Potency [3] > 20.6 µM

CCCc1cc(Nc2c(C)n(C)n(-c3ccccc3)c2=O)n2c(nc3ccccc32)c1C#N
inactive: activity change, negative = inhibition [1] -3.24% | activity, negative = inhibition [2] 0.163% | Potency [3] > 20.6 µM

OCCN(CCO)c1ncnc2c1sc1nc(N3CCOCC3)c3c(c12)CCCC3
inactive: activity change, negative = inhibition [1] -27.6% | activity, negative = inhibition [2] -21.5% | Potency [3] > 20.6 µM

CNC(=O)CC(C(=O)O)c1ccc(OC(C)C)cc1 (centres undefined)
inactive: activity change, negative = inhibition [1] 5.59% | activity, negative = inhibition [2] 5.76% | Potency [3] > 20.6 µM

CCOc1cccc(-c2nnc3sc(-c4cc(OC)c(OC)c(OC)c4)nn23)c1
inactive: activity change, negative = inhibition [1] 3.58% | activity, negative = inhibition [2] -10.4% | Potency [3] > 20.6 µM

Cn1c(N2CCOCC2)nc2c1c(=O)n(Cc1ccc(Cl)cc1)c(=O)n2C
inactive: activity change, negative = inhibition [1] 1.13% | activity, negative = inhibition [2] 23.9% | Potency [3] > 20.6 µM

Nc1ccc2oc(-c3cc(Br)ccc3Cl)nc2c1
inactive: activity change, negative = inhibition [1] -29.4% | activity, negative = inhibition [2] 0.658% | Potency [3] > 20.6 µM

CCOC(=O)c1[nH]c2ccccc2c1N=C(C)N(CC)CC
inactive: activity change, negative = inhibition [1] 4.17% | activity, negative = inhibition [2] 5.19% | Potency [3] > 20.6 µM

C=CCOc1ccc(/C(O)=C2\C(=O)C(=O)N(CCN(C)C)C2c2cccs2)cc1 (centres undefined)
inactive: activity change, negative = inhibition [1] -5.42% | activity, negative = inhibition [2] -3.79% | Potency [3] > 20.6 µM

CC1CN(C2CCN(C(=O)c3ccccc3)CC2)CC(C)O1 (centres undefined)
inactive: activity change, negative = inhibition [1] -5.21% | activity, negative = inhibition [2] 3.62% | Potency [3] > 20.6 µM

Cn1nnc2c(sc3nc(N4CCOCC4)c4c(c32)CCCC4)c1=O
inactive: activity change, negative = inhibition [1] -0.625% | activity, negative = inhibition [2] -0.897% | Potency [3] > 20.6 µM

Clc1ccc2[nH]c3c(NCCN4CCOCC4)ncnc3c2c1
inactive: activity change, negative = inhibition [1] -14.6% | activity, negative = inhibition [2] -0.484% | Potency [3] > 20.6 µM

CC(C)CNC(=O)c1c(N)n(/N=C/c2ccccn2)c2nc3ccccc3nc12
inactive: activity change, negative = inhibition [1] 14.9% | activity, negative = inhibition [2] 9.58% | Potency [3] > 20.6 µM

COC(=O)c1ccc(C2C(C(=O)c3cc4ccccc4o3)=C(O)C(=O)N2CCCN(C)C)cc1 (centres undefined)
inactive: activity change, negative = inhibition [1] -0.991% | activity, negative = inhibition [2] -11.4% | Potency [3] > 20.6 µM

COc1ccc(C2NC(=O)NC(O)(C(F)(F)F)C2C(=O)c2ccc(F)cc2)cc1 (centres undefined)
inactive: activity change, negative = inhibition [1] -8.86% | activity, negative = inhibition [2] -0.989% | Potency [3] > 20.6 µM

CN(CCOC(=O)c1cccc(Br)c1)C(C)(C)C
inactive: activity change, negative = inhibition [1] 9.82% | activity, negative = inhibition [2] 7.11% | Potency [3] > 20.6 µM

CCCSc1nnc2n(C)c(=O)c3c4c(sc3n12)CCC4
inactive: activity change, negative = inhibition [1] -1.82% | activity, negative = inhibition [2] -5.35% | Potency [3] > 20.6 µM

O=c1c2c3c(sc2n2cnnc2n1Cc1ccccc1)CN(Cc1ccccc1)CC3
inactive: activity change, negative = inhibition [1] 0.127% | activity, negative = inhibition [2] -0.303% | Potency [3] > 20.6 µM

COC(=O)CC1=C(C(=O)OC)C(c2ccc3c(c2Cl)OCO3)C(C#N)=C(N)O1 (centres undefined)
inactive: activity change, negative = inhibition [1] 29.4% | activity, negative = inhibition [2] 14.3% | Potency [3] > 20.6 µM

NC(Cc1ccc(Oc2ccc(O)cc2)cc1)C(=O)O (centres undefined)
inactive: activity change, negative = inhibition [1] -2.36% | activity, negative = inhibition [2] -1.48% | Potency [3] > 20.6 µM

COc1ccc(Nc2cc(C)nc3ccccc23)cc1
inactive: activity change, negative = inhibition [1] 10.5% | activity, negative = inhibition [2] 5.77% | Potency [3] > 20.6 µM

Cn1c(=O)c2c3c(sc2n2c(SCc4ccccc4)nnc12)CCCC3
inactive: activity change, negative = inhibition [1] -6.83% | activity, negative = inhibition [2] -27.8% | Potency [3] > 20.6 µM

CCOC(=O)C1CCN(c2nc3ccccc3nc2C(C#N)C(=O)OCCOC)CC1 (centres undefined)
inactive: activity change, negative = inhibition [1] -17.6% | activity, negative = inhibition [2] -9.08% | Potency [3] > 20.6 µM

CC1CCN(c2[nH]c(=S)c(C#N)c3c2CCCC3)CC1
inactive: activity change, negative = inhibition [1] 10.9% | activity, negative = inhibition [2] -15.1% | Potency [3] > 20.6 µM

COc1ccc(-c2nc3c(Br)c(N)c(Br)cc3o2)cc1
inactive: activity change, negative = inhibition [1] 4.22% | activity, negative = inhibition [2] 8.24% | Potency [3] > 20.6 µM

Nc1nc2n(n1)C(c1cccs1)CC(c1ccc(F)cc1)N2 (centres undefined)
inactive: activity change, negative = inhibition [1] 5.72% | activity, negative = inhibition [2] 1.08% | Potency [3] > 20.6 µM

CCSc1nnc(NC(=O)C(C(F)(F)F)C(F)(F)F)s1
inactive: activity change, negative = inhibition [1] -16.3% | activity, negative = inhibition [2] -21.8% | Potency [3] > 20.6 µM

N#Cc1nc(COc2ccc(Cl)cc2)oc1N1CCN(Cc2ccccc2)CC1
inactive: activity change, negative = inhibition [1] -16.3% | activity, negative = inhibition [2] 4.41% | Potency [3] > 20.6 µM

CCn1cc(C(=O)NCCc2ccccc2)c(=O)c2cc(F)c(N3CCN(C)CC3)cc21
inactive: activity change, negative = inhibition [1] -9.7% | activity, negative = inhibition [2] -5.45% | Potency [3] > 20.6 µM

O=c1cc(-c2ccco2)nc(-c2cccs2)o1
inactive: activity change, negative = inhibition [1] 6.68% | activity, negative = inhibition [2] 8.1% | Potency [3] > 20.6 µM

CC1(C)Cc2c(sc(NC(=O)c3ccc(Br)o3)c2C#N)CO1
inactive: activity change, negative = inhibition [1] -3.32% | activity, negative = inhibition [2] -9.34% | Potency [3] > 20.6 µM

CCCCOc1ccc(C(=O)OC2CC(C)N(C)CC2C)cc1 (centres undefined)
inactive: activity change, negative = inhibition [1] 5.59% | activity, negative = inhibition [2] 1.35% | Potency [3] > 20.6 µM

CCCCCCn1cc(C(=O)O)c(=O)c2ccccc21
inactive: activity change, negative = inhibition [1] -9% | activity, negative = inhibition [2] 8.19% | Potency [3] > 20.6 µM

CCCCn1c(O)c(C=NCCCN(C)C)c(=O)[nH]c1=O
inactive: activity change, negative = inhibition [1] -1.31% | activity, negative = inhibition [2] 3.99% | Potency [3] > 20.6 µM

Cc1cccc(NC(=O)c2c(C)cc(=O)oc2C)n1
inactive: activity change, negative = inhibition [1] -0.882% | activity, negative = inhibition [2] 4.29% | Potency [3] > 20.6 µM

CCOC(=O)c1c(SC)nc(SC)c2c1CCC2
inactive: activity change, negative = inhibition [1] -12.6% | activity, negative = inhibition [2] -4.26% | Potency [3] > 20.6 µM

N#CCSc1nc2sc3c(c2c(=O)n1C1CCCCC1)CCCC3
inactive: activity change, negative = inhibition [1] -7.41% | activity, negative = inhibition [2] 6.22% | Potency [3] > 20.6 µM

Cc1cccc(N(Cc2cc3ccccc3[nH]c2=O)C(=O)c2ccco2)c1C
inactive: activity change, negative = inhibition [1] -19.9% | activity, negative = inhibition [2] -17% | Potency [3] > 20.6 µM

CN1C2C=C3C(C#N)=C(N)C(C#N)(C#N)[C@@H](c4ccc(Cl)cc4)[C@@H]3C1CC2 (some centres undefined)
inactive: activity change, negative = inhibition [1] -8.82% | activity, negative = inhibition [2] 5.5% | Potency [3] > 20.6 µM

COc1ccc2c(c1OC)C(=O)N1c3ccccc3C(=O)N(c3ccccc3F)C21 (centres undefined)
inactive: activity change, negative = inhibition [1] -4.99% | activity, negative = inhibition [2] -18.4% | Potency [3] > 20.6 µM
